These results are taken from PubChem BioAssay (EPA / NIEHS).

By AC50 is commonly meant the concentration giving half of the maximal activity seen.

Assay [1] can be described thus: ACEA_ER_80hr: ACEA Biosciences xCELLigence Real-Time Cell Analysis on Estrogen Receptor Agonism for Proliferation (AID 2282667; active = hit-call score of the fitted dose curve at least 0.9, where 1 is the maximum). The conditions noted are these: T47D proliferation, impedance (xCELLigence), 80 h. The method, boiled down: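 Real-time impedance growth kinetics of human T-47D breast cells read 80 h after dosing, gain-of-signal fitted relative to DMSO. Compounds: 1:4 serial series, top final concentration 100 uM, n = 2.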

The nature of assay [2]: ATG_CRE_CIS: Attagene CIS-FACTORIAL HepG2 Assay for human cAMP Responsive Element (CRE) binding protein 3 (AID 2282926). The conditions noted are these: HepG2 CRE cis-reporter, Attagene multiplexed mRNA; actives raise or lower the signal. The method, boiled down:
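Multiplexed transcription-unit reporters transfected into HepG2; 24 h dosing; RT-PCR/capillary electrophoresis fluorescence read-out; bidirectional fit vs DMSO.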

Assay [3] has as its target CCAAT/enhancer-binding protein beta (Homo sapiens) (UniProt P17676). Description: ATG_C_EBP_CIS: Attagene CIS-FACTORIAL HepG2 Assay for human CCAAT/Enhancer Binding Protein (C/EBP) beta (AID 2282927). The settings on record: HepG2 Attagene cis-factorial transcription factor reporter; actives raise or lower the signal. The essentials: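 Endogenous C/EBPb-driven reporter transcripts measured in transfected human HepG2 cells at 24 h via RT-PCR and capillary electrophoresis of labelled fragments. Activity fitted in both directions relative to DMSO baseline.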

Assay [4] in a line: ATG_CMV_CIS: Attagene CIS-FACTORIAL HepG2 Assay for human CMV (Internal Marker) (AID 2282928).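 Also: endpoint acts as a background internal control marker rather than a target.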 The conditions noted are these: HepG2 CMV promoter reporter, transcription factor profiling; actives raise or lower the signal. The essentials: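 After transient transfection of HepG2 with reporter transcription units driven by cis-regulatory promoters, cells receive test chemical for 24 h. Labeled reporter amplicons, digested with HpaI, are sized and quantified by capillary electrophoresis against DMSO.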

Assay [5] is described as follows: ATG_DR4_LXR_CIS: Attagene CIS-FACTORIAL HepG2 Assay for human Liver X Receptor (LXR), DR4 submotif (AID 2282929). The conditions noted are these: HepG2 Attagene DR4 cis-reporter, mRNA transcription; actives raise or lower the signal. The method, boiled down: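 Transiently transfected HepG2 liver cells; cis-regulated reporters; 24 h dosing. RT-PCR plus CE read-out of reporter mRNA. DMSO baseline, bidirectional curve fitting.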

Assay [6] has as its target Aryl hydrocarbon receptor (Homo sapiens) (UniProt P35869). The assay can be described thus: ATG_Ahr_CIS: Attagene CIS-FACTORIAL HepG2 Assay for human Aryl Hydrocarbon Receptor (Ahr) (AID 2282930). The settings on record: HepG2 AhR cis-factorial reporter transcription; actives raise or lower the signal. The essentials:
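Reporter mRNA levels, quantified by RT-PCR and fluorescent capillary electrophoresis, reflect endogenous AhR transcriptional activity in HepG2 cells carrying transfected cis-promoter reporter constructs. Readout at 24 h post-dose; gain or loss fitted against DMSO baseline.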

A short description of assay [7]: ATG_AP_1_CIS: Attagene CIS-FACTORIAL HepG2 Assay for human Activator Protein 1 (AP-1) (AID 2282931). The settings on record: HepG2 Attagene cis-factorial AP-1 reporter mRNA; actives raise or lower the signal. The essentials:
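We transfected HepG2 cells transiently with a set of cis-regulated reporter transcription units, dosed them for 24 h, and quantified reporter mRNA via RT-PCR and capillary electrophoresis, scoring gain or loss of signal relative to DMSO.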

Assay [8] can be described thus: ATG_AP_2_CIS: Attagene CIS-FACTORIAL HepG2 Assay for human Activator Protein 2 (AP-2) (AID 2282932). The settings on record: HepG2 AP-2 cis-reporter, Attagene transcription factor profiling; actives raise or lower the signal. The essentials:
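Step one: transient transfection of HepG2 with reporter transcription units. Step two: 24 h chemical exposure. Step three: RNA extraction, RT-PCR, labelled fragment analysis by capillary electrophoresis; DMSO serves as baseline.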

The nature of assay [9]: ATG_BRE_CIS: Attagene CIS-FACTORIAL HepG2 Assay for human Bone Morphogenetic Protein (BMP) Response Element (BRE) (AID 2282933). The settings on record: HepG2 BMP response element reporter, Attagene transcription factor profiling; actives raise or lower the signal. The method, boiled down: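 Fluorescence-labelled reporter cDNA fragments, separated by capillary electrophoresis, gave the signal for this component of a 52-readout multiplex. HepG2 cells were transfected, exposed to chemicals for 24 h, and compared with DMSO using bidirectional fitting.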

In assay [10] the target is Retinoic acid receptor alpha (Homo sapiens) (UniProt P10276). The assay can be described thus: ATG_DR5_RAR_CIS: Attagene CIS-FACTORIAL HepG2 Assay for human Retinoic Acid Receptor Alpha (RARE), DR5 submotif (AID 2282934).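 As to AC50: reporter responds to endogenous RAR alpha beta and gamma in HepG2 not RARA alone.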 The conditions noted are these: HepG2 Attagene cis-factorial RARE DR5 reporter, mRNA; actives raise or lower the signal. The method, boiled down: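 Reporter transcripts from a DR5-regulated unit, measured via RT-PCR plus capillary electrophoresis, reflect endogenous RAR activity in transiently transfected human HepG2 liver cells. Exposure lasted 24 h; gain or loss of signal scored against DMSO.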

In assay [11] the target is Transcription factor E2F1 (Homo sapiens) (UniProt Q01094). The assay can be described thus: ATG_E2F_CIS: Attagene CIS-FACTORIAL HepG2 Assay for human E2F Transcription Factor 1 (AID 2282935). The settings on record: HepG2 Attagene cis-reporter, E2F reporter RNA transcripts; actives raise or lower the signal. The essentials: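 Total RNA from 24 h-treated, reporter-transfected HepG2 cells undergoes DNase I treatment, oligo(dT) reverse transcription, PCR and 6-FAM primer extension before capillary electrophoresis.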

Assay [12] can be described thus: ATG_E_Box_CIS: Attagene CIS-FACTORIAL HepG2 Assay for human Enhancer Box (E-box) (AID 2282936). The conditions noted are these: HepG2 E-box cis-reporter transcription, actives raise or lower the signal. The method, boiled down:
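DMSO served as negative control and baseline for bidirectional fitting. Human hepatoma HepG2 cells, transiently transfected with cis-reporter constructs, were dosed 24 h; reporter mRNA read by RT-PCR and capillary electrophoresis.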

The nature of assay [13]: ATG_M_61_CIS: Attagene CIS-FACTORIAL HepG2 Assay for M61 Transcription Factor (Internal Marker) (AID 2282937). The conditions noted are these: HepG2 Attagene CIS-FACTORIAL M61 internal marker reporter; actives raise or lower the signal. The essentials:
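Multiplexed reporter mRNA assay, HepG2 human hepatoma cells, 24 h treatment. Signal: FAM-labelled, HpaI-digested RT-PCR fragments by CE. Fit: bidirectional, baseline DMSO.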

Assay [14] is described as follows: ATG_EGR_CIS: Attagene CIS-FACTORIAL HepG2 Assay for human Early Growth Response 1 (EGR1) (AID 2282938). The conditions noted are these: HepG2 Attagene CIS-FACTORIAL EGR reporter mRNA; actives raise or lower the signal. The essentials:
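Multiplexed cis-reporter system in human hepatoma HepG2 cells, transiently transfected. Cells are dosed for 24 h; reporter transcripts are amplified, fluorescently tagged and sized by capillary electrophoresis, with DMSO as negative control.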

Assay [15] is described as follows: ATG_M_19_CIS: Attagene CIS-FACTORIAL HepG2 Assay for M19 Transcription Factor (Internal Marker) (AID 2282939). The conditions noted are these: HepG2 Attagene CIS-FACTORIAL M19 internal marker reporter; actives raise or lower the signal. The method, boiled down:
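HepG2, MRTU transient transfection, 24 h dosing. Total RNA → RT-PCR → 6-FAM primer extension → HpaI digest → CE fluorescence. Bidirectional curve fit, DMSO negative control.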

The nature of assay [16]: ATG_ERE_CIS: Attagene CIS-FACTORIAL HepG2 Assay for Estrogen Response Element (ERE) (AID 2282940). The conditions noted are these: HepG2 ERE cis-reporter, Attagene RNA transcript; actives raise or lower the signal. The essentials:
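After a 24 h chemical treatment, RNA from reporter-transfected HepG2 cells is reverse-transcribed, PCR-amplified and fluorescently labelled. Fragments separated by capillary electrophoresis give reporter signal; DMSO serves as negative control.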

Assay [17] is described as follows: ATG_Ets_CIS: Attagene CIS-FACTORIAL HepG2 Assay for human Erythroblast Transformation Specific (ETS) (AID 2282941). The conditions noted are these: HepG2 ETS cis-reporter transcription, actives raise or lower the signal. The method, boiled down: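 Human HepG2 hepatoma cells were transiently transfected with promoter-driven reporter constructs and treated for 24 hours. Reporter transcripts were quantified by RT-PCR with fluorescent primer extension; bidirectional curve fitting used DMSO as reference.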

Assay [18] addresses Hepatocyte nuclear factor 3-beta (Homo sapiens) (UniProt Q9Y261). The assay can be described thus: ATG_FoxA2_CIS: Attagene CIS-FACTORIAL HepG2 Assay for human Forkhead box A2 (FOXA2) (AID 2282942). The settings on record: HepG2 cis-reporter transcription factor activity, 24 h; actives raise or lower the signal. The essentials: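 Multiplexed cis-element reporter assay in transiently transfected HepG2. Twenty-four hours post-dosing, RNA was reverse-transcribed, amplified, FAM-labelled, HpaI-digested and separated by CE. Activity gain or loss relative to DMSO.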

Assay [19] can be described thus: ATG_FoxO_CIS: Attagene CIS-FACTORIAL HepG2 Assay for human Forkhead box O (FoxO) (AID 2282943). The conditions noted are these: HepG2 Attagene cis-reporter, FoxO element, mRNA; actives raise or lower the signal. The essentials:
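Endogenous transcription factor activity read from multiplexed cis-promoter reporter transcripts in transiently transfected HepG2, 24 h after dosing. Reporter RNA measured via RT-PCR plus capillary electrophoresis of FAM-labeled products; gain or loss relative to DMSO.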

The nature of assay [20]: ATG_GATA_CIS: Attagene CIS-FACTORIAL HepG2 Assay for human GATA Binding Protein (AID 2282944). The conditions noted are these: HepG2 GATA cis-element reporter, Attagene multiplex mRNA; actives raise or lower the signal. The method, boiled down:
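Cells: HepG2, transiently transfected with cis-regulated reporter transcription units. Exposure: 24 h. Detection: RT-PCR plus capillary electrophoresis of FAM-labeled fragments. Analysis: bidirectional, DMSO as baseline.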

Results filed as inconclusive are left out. Activity calls are given as the source filed them. The calls were made as follows, unless noted: active = hit-call score of the fitted dose curve at least 0.9, where 1 is the maximum; inactive = score below 0.9.

Chain of CCAAT/enhancer-binding protein beta (Homo sapiens) (P17676 whole entry, looked up, the tested form may be a part): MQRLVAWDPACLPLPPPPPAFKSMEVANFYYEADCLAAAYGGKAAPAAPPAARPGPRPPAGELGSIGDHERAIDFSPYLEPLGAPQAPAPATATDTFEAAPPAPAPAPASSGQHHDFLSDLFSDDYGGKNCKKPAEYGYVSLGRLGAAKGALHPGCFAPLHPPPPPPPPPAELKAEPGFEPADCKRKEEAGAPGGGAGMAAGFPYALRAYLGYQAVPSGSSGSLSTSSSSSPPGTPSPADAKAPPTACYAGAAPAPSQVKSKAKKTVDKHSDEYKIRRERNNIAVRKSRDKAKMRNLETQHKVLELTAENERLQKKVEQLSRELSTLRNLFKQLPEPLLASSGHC
Chain of Retinoic acid receptor alpha (Homo sapiens) (P10276 whole entry, looked up): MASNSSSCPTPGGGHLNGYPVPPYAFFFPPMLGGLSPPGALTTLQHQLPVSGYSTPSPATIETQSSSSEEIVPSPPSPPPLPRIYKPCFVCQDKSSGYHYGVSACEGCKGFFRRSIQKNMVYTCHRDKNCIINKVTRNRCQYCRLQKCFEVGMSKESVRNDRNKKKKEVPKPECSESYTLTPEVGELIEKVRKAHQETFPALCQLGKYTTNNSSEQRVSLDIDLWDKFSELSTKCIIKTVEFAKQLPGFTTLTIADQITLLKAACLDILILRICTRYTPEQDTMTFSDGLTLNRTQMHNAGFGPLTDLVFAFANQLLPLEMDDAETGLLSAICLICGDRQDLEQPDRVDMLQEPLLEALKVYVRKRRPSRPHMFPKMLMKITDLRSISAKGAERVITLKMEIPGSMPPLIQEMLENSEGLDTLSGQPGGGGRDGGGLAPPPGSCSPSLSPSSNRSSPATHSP
Chain of Transcription factor E2F1 (Homo sapiens) (Q01094 whole entry, looked up): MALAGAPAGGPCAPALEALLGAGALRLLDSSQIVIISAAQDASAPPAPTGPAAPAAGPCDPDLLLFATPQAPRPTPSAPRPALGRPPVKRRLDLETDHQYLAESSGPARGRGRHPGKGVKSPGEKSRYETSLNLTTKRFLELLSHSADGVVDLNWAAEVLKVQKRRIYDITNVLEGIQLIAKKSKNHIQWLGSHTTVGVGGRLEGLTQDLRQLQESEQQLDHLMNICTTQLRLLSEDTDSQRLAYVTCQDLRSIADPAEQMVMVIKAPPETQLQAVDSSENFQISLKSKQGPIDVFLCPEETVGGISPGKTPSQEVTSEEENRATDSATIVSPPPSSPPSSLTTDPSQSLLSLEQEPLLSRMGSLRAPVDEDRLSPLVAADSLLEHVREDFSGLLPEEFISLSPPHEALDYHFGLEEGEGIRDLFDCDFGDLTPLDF
Chain of Aryl hydrocarbon receptor (Homo sapiens) (P35869 whole entry, looked up): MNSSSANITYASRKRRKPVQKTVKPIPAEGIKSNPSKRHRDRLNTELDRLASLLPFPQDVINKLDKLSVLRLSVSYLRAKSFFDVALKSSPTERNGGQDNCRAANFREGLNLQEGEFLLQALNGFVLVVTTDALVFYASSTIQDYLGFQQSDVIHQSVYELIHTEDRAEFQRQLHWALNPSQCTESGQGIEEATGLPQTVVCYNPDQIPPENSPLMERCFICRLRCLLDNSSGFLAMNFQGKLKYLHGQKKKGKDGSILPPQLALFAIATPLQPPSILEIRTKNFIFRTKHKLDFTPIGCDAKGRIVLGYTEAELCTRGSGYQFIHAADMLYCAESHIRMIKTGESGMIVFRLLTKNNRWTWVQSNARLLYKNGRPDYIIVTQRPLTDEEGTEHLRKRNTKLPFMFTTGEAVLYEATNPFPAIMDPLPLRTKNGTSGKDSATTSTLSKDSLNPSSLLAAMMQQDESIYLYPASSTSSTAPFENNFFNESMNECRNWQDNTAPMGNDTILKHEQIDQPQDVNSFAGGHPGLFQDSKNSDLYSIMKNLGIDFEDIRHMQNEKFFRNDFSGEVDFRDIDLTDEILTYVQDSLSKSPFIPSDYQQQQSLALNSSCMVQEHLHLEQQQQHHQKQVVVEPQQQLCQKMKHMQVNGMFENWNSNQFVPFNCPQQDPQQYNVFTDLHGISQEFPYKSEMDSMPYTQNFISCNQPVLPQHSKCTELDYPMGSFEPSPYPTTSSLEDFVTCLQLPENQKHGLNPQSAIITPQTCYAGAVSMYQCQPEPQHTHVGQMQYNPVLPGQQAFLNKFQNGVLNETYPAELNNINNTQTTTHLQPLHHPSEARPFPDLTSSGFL
Chain of Hepatocyte nuclear factor 3-beta (Homo sapiens) (Q9Y261 whole entry, looked up): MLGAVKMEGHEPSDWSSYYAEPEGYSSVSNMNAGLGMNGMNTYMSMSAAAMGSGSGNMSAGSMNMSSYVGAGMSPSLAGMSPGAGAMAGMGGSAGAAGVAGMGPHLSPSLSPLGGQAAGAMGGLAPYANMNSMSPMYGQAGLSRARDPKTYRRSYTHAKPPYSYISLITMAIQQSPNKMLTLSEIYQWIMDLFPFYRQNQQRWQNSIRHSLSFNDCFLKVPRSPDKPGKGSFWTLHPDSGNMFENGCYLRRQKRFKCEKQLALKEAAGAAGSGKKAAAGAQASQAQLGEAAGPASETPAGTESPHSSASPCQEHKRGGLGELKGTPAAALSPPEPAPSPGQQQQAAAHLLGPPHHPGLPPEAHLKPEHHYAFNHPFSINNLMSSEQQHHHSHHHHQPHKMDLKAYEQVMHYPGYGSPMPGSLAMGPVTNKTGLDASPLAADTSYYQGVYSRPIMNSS

Regarding `CCc1cc(Cc2cc(CC)c(N)c(CC)c2)cc(CC)c1N`, the call in [1], in assay [3], in assay [6], in [8], in assay [9] and in assay [13] was inactive. Moreover, the compound was called inactive in [14], in assay [15], in assay [16], in assay [17] and in [20]. Further, the AC50 in assay [2] was 33.4 µM (active); in assay [4], 6.64 µM (active); in assay [5], 24.2 µM (active); in assay [7] it was 23.6 µM (active); in assay [10], 2.96 µM (active); in assay [11], 54.4 µM (active). For the same compound, the results for the AC50 in [12], in assay [18] and in assay [19] were 9.07 µM (active), 33.4 µM (active) and 58.8 µM (active), respectively.
`CN(C)C(C)(C)CO`: the AC50 in [1] is 50 µM (active). Also, the call in assay [2], in [3], in assay [4], in assay [5], in [6] and in assay [7] was inactive. Moreover, the compound was called inactive in assay [8], in assay [9], in assay [10], in assay [11], in assay [12] and in assay [13]. For the same compound, the compound was classed as inactive in assay [14], in assay [15], in assay [16], in [17], in [18] and in assay [19]. Also, in assay [20], the compound was classed as inactive.
With `CN(C(=O)C(F)(F)C(F)(F)C(F)(F)F)[Si](C)(C)C`, the outcome in [1], in assay [2], in assay [3], in assay [4], in [5] and in assay [6] was inactive. Besides, the outcome in assay [7], in [8], in assay [9], in assay [10], in assay [11] and in [12] was inactive. Also, the result in assay [13], in assay [14], in [15], in [16], in assay [17] and in assay [18] was inactive. Also, the call in [19] and in [20] was inactive.
In the case of `O=S(=O)(O)CCC(F)(F)C(F)(F)C(F)(F)C(F)(F)C(F)(F)C(F)(F)C(F)(F)C(F)(F)F`, the compound was classed as inactive in [1], in assay [2], in assay [3], in [4], in [5] and in assay [6]. Also, the compound was called inactive in [7], in [8], in assay [9], in [10], in assay [11] and in assay [12]. In addition, the compound was classed as inactive in [13], in assay [14], in [15], in assay [16], in assay [17] and in [18]. In addition, the outcome in assay [19] and in assay [20] was inactive.
